Our source for the inhibition of mean fluorescence and inhibition of percent positive cells values is PubChem BioAssay AID1014 (NMMLSC, 2008).

This assay in a line: blockers of bacterial quorum-sensing reporter fluorescence – flow cytometry, SAR analogs, SAR follow-up (AID 1014).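 Further: Staphylococcus aureus RN6390 with RNAIII-GFP reporter stimulated by AIP; bacteria incubated with compound for 3 hours at 37 °C.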 Particulars: at 20 µM, stronger effect = higher value; inhibition of percent positive cells: measured here: percent reporter-positive cells.

Active and inactive are the calls of the source. No stated cut-off is given here; in the data, active means inhibition of mean fluorescence above about 33%; inactive means the rest.

`O=C(NC1CCCC1)C(c1cc2c(cc1[N+](=O)[O-])OCO2)N1CCCC1` (stereo not drawn): the inhibition of mean fluorescence was -3.7% (inactive) and the inhibition of percent positive cells was -0.1%.
Regarding `Cc1ccc(Nc2c(F)c(F)c(F)c(F)c2C(=O)O)c(C)c1`, the inhibition of mean fluorescence was 4.2% (inactive) and the inhibition of percent positive cells was -2.3%.
As for `O=C(NCC(c1cccnc1)N1CCOCC1)c1cccc(Cl)c1` (stereo not drawn), the inhibition of mean fluorescence is -6.2% (inactive) and the inhibition of percent positive cells was determined as 0.6%.
With `O=C(O)c1ccccc1Nc1cccc2c1C(=O)c1ccccc1C2=O`, the inhibition of mean fluorescence is 58.7% (active) and the inhibition of percent positive cells was 10%.
As for `Cc1ccc(Nc2nc3c(S(=O)(=O)c4ccccc4)nnn3c3ccccc23)cc1`, the inhibition of mean fluorescence is -19% (inactive) and the inhibition of percent positive cells is 0.4%.
In the same order, the values of `O=C(NC1CCCCC1)C(c1cc2c(cc1[N+](=O)[O-])OCO2)N1CCCCC1` (stereo not drawn) are 12% (inactive) and -0.2%.
For the molecule `CC(=O)Nc1ccc(Nc2nc3c(S(=O)(=O)c4ccc(C(C)C)cc4)nnn3c3ccccc23)cc1`, the inhibition of mean fluorescence was 13.8% (inactive) and the inhibition of percent positive cells was found to be 0.4%.
In the same order, the values of `Cc1ccc(Nc2nc3c(S(=O)(=O)c4ccc(C(C)(C)C)cc4)nnn3c3ccccc23)cc1` are -38.2% (inactive) and -1%.
Consider `N#Cc1c(NC(=O)c2cc3ccccc3c(=O)o2)sc2c1CCCCCC2`, for which the inhibition of mean fluorescence was -18.3% (inactive) and the inhibition of percent positive cells turned out to be 0.2%.
In the same order, the values of `O=C(NC1CCCC1)C(c1cc2c(cc1[N+](=O)[O-])OCO2)N1CCN(C2CCCCC2)CC1` (stereo not drawn) are -24.8% (inactive) and -1.4%.
Consider `O=C(NCCN1CCN(c2ccccc2F)CC1)c1ccc2c(Cl)c3c(nc2c1)CCCC3`, for which the inhibition of mean fluorescence is 4.8% (inactive) and the inhibition of percent positive cells was -0.2%.
Regarding `CN1CCN(C(C(=O)NC2CCCCC2)c2cc3c(cc2[N+](=O)[O-])OCO3)CC1` (stereo not drawn), the inhibition of mean fluorescence is -5.8% (inactive) and the inhibition of percent positive cells was -0.4%.
Consider `COc1cccc(-n2cc(C(=O)N=C3NC(=O)CS3)c3ccccc3c2=O)c1`, for which the inhibition of mean fluorescence was -5.7% (inactive) and the inhibition of percent positive cells is 0%.
Turning to `CCOC(=O)c1c(-c2ccccc2)oc2ccc(O)cc12`, the inhibition of mean fluorescence is 13.3% (inactive) and the inhibition of percent positive cells was -0.9%.
In the same order, the values of `Cc1ccc(C)c(Nc2c(F)c(F)c(F)c(F)c2C(=O)O)c1` are 2.3% (inactive) and -1.9%.
On to `COc1cccc(C(=O)NCC(c2cccnc2)N2CCN(c3ccc(F)cc3)CC2)c1` (stereo not drawn), for which the inhibition of mean fluorescence was 8.6% (inactive) and the inhibition of percent positive cells stood at 0%.
In the case of `NC1=NC(=O)CC(C(=O)Nc2ccccc2)S1` (stereo not drawn), the inhibition of mean fluorescence was -19.2% (inactive) and the inhibition of percent positive cells was -0.6%.
On to `Cc1ccccc1C(=O)N1CCC(C(=O)Nc2ccc3c(c2)OCO3)CC1`, for which the inhibition of mean fluorescence was -8.8% (inactive) and the inhibition of percent positive cells is -0.4%.
Turning to `O=C(NC1CCCC1)C(c1cc2c(cc1[N+](=O)[O-])OCO2)N1CCN(c2ccccc2)CC1` (stereo not drawn), the inhibition of mean fluorescence is -13.2% (inactive) and the inhibition of percent positive cells was -1.6%.
In the case of `O=C(O)c1sc2ccccc2c1Nc1ccccc1`, the inhibition of mean fluorescence was -2.8% (inactive) and the inhibition of percent positive cells was found to be 0.6%.
Turning to `O=C(O)c1ccccc1Nc1cn2ncc([N+](=O)[O-])c2c(=O)[nH]1`, the inhibition of mean fluorescence is -1.7% (inactive) and the inhibition of percent positive cells was -0.3%.
In the case of `O=C1CS/C(=N\C(=O)N2c3ccccc3Sc3ccccc32)N1`, the inhibition of mean fluorescence is 91.4% (active) and the inhibition of percent positive cells was 52.4%.
As for `COc1cccc(Nc2c(F)c(OC)c(F)c(F)c2C(=O)O)c1`, the inhibition of mean fluorescence was -6.6% (inactive) and the inhibition of percent positive cells came out at 0%.
Turning to `CC1CCN(CCC(=O)Nc2ccc3c(c2)OCO3)CC1`, the inhibition of mean fluorescence is 10% (inactive) and the inhibition of percent positive cells was 1.6%.
On to `CCOc1ccc(Nc2nc3c(S(=O)(=O)c4ccc(Br)cc4)nnn3c3ccccc23)cc1`, for which the inhibition of mean fluorescence is -22.8% (inactive) and the inhibition of percent positive cells was -0.3%.
With `CC(=O)Nc1ccc(Nc2nc3c(S(=O)(=O)c4ccccc4)nnn3c3ccccc23)cc1`, the inhibition of mean fluorescence was -8% (inactive) and the inhibition of percent positive cells is 3.3%.
In the case of `COc1ccc(Nc2nc3c(S(=O)(=O)c4ccc(C)cc4)nnn3c3ccsc23)cc1`, the inhibition of mean fluorescence is -6.2% (inactive) and the inhibition of percent positive cells was -0.3%.
Consider `Cc1cc(Nc2ccccc2C(=O)O)n2ncnc2n1`, for which the inhibition of mean fluorescence was -29.1% (inactive) and the inhibition of percent positive cells was -0.3%.
For `CC1CC(C)CN(C(C(=O)Nc2ccc(C(C)C)cc2)c2cc3c(cc2[N+](=O)[O-])OCO3)C1` (stereo not drawn), the inhibition of mean fluorescence was -12.5% (inactive) and the inhibition of percent positive cells was -0.1%.
For the molecule `COc1ccc(C(=O)NCC(c2cccnc2)N2CCN(c3ccc(F)cc3)CC2)cc1` (stereo not drawn), the inhibition of mean fluorescence is -13.4% (inactive) and the inhibition of percent positive cells is -0.3%.
In the same order, the values of `CC(=O)c1c(C)oc2ccc(O)cc12` are -5.9% (inactive) and -1.1%.
For the molecule `O=C(NCC(c1cccnc1)N1CCN(c2ccc(F)cc2)CC1)c1ccccc1F` (stereo not drawn), the inhibition of mean fluorescence was -2.2% (inactive) and the inhibition of percent positive cells came out at 0.3%.
For the molecule `COc1c(F)c(F)c(C(=O)O)c(Nc2ccc(C)cc2C)c1F`, the inhibition of mean fluorescence is 67.8% (active) and the inhibition of percent positive cells worked out at 13.3%.
Regarding `CC(C)c1ccc(NC(=O)C(c2ccc3c(c2)OCO3)N2CCOCC2)cc1` (stereo not drawn), the inhibition of mean fluorescence is 2.7% (inactive) and the inhibition of percent positive cells is -0.1%.
